# Results published in PubChem BioAssay (NCATS).
# Several values for one entry are separate records, joined by “and”; a condition that tells them apart may be missing. Equal entries are not always repeated. Values without a mark were called inactive. Inconclusive results are not listed. Entries that show only a call come without a potency. Activity calls are given as the source filed them. Unless noted, the call rests on the fitted dose curve; in most records, active means well fitted curve in the direction sought with a large enough effect; inconclusive means small, poorly fitted or top-dose-only effect, or another doubt; inactive means no such curve, though single readings can be large; an effect the other way counts as inactive or inconclusive.
# Experiments:
# [1] = AP1 Signaling Pathway (AID 357; active means well fitted curve in either direction with a large enough effect, not every such curve was filed as active;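 further: ME-180 reporter cells stimulated with EGF at its EC50 level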); conditions: ME-180 AP-1-bla reporter, EGF-induced, beta-lactamase ratio, 5 h; at 7.69 µM (top of the series) unless noted
# In short: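 Cells are seeded overnight, exposed to compound titrations and an EC50 level of EGF for 5 hours at 37 °C, then loaded with CCF4 dye for 2.5 hours. Beta-lactamase activity under the AP-1 element is read as a blue/green ratio.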
# [2] = NFAT Signaling Pathway (AID 444; active means well fitted curve in either direction with a large enough effect, not every such curve was filed as active;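 further: carbachol stimulus at about its EC50 of 1 µM final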); conditions: Jurkat NFAT-bla M1, carbachol, beta-lactamase ratio, 5 h; at 7.69 µM (top of the series) unless noted
# In short: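 Jurkat cells carrying an NFAT-driven β-lactamase reporter and co-transfected muscarinic M1 receptor were treated with compound plus carbachol (1 uM final, an EC50 level) for 5 h at 37 °C. CCF4 loading followed for 1 h at RT; 460/530 nm ratio gave %activity.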
# [3] = Stat Signaling Pathway (AID 446; active means well fitted curve in either direction with a large enough effect, not every such curve was filed as active;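 further: ME-180 cervical cancer cells given 40 pM IL-6 alongside compound; SIE-controlled beta-lactamase reporter measured as 460/530 nm FRET emission ratio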); conditions: ME-180 SIE beta-lactamase reporter, IL-6 stimulated, 5 h
# In short: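 Reporter line: ME-180 cervical carcinoma, SIE-beta-lactamase. Treatment: compound with 40 pM IL-6, 5 hrs, 37 C, in low-serum OPTI-MEM with 10 mM HEPES pH 7.3. Detection: 460/530 nm fluorescence.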
# [4] = molecular target: Glucocorticoid receptor (Homo sapiens) (UniProt P04150); assay: GR-GFP Redistribution (AID 450;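 active means compounds whose dose series gives a full or clear partial fitted curve of increased nuclear translocation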; further: potency means the concentration at half of the fitted maximal effect); conditions: U2OS GR-GFP nuclear translocation, laser cytometry, 2 h
# [5] = molecular target: Glucocorticoid receptor (Homo sapiens) (UniProt P04150); assay: GR-EFC Redistribution (AID 451; calls by dose curve; further: potency means the concentration at half of the fitted maximal effect); conditions: CHO-K1 GR-EFC translocation, beta-gal luminescence, 2 h
# In short: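 CHO-K1 cells stably expressing nuclear-localized β-gal enzyme acceptor and GR fused C-terminally to the enzyme donor fragment; ligand-driven nuclear translocation restores β-gal by complementation. Compounds titrated up to 46 uM final, 2 h at 37 °C; luminescence read.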
# [6] = molecular target: Mitogen-activated protein kinase 10 (Mus musculus) (UniProt Q61831); assay: JNK3 AlphaScreen Assay (AID 530; active means well fitted curve in either direction with a large enough effect, not every such curve was filed as active;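 further: kinase came from lysate of stimulated human HepG2 cells; signal reports phosphorylation of biotinylated GST-cJun 1-79 at Ser73 with 10 µM ATP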)
# In short: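 JNK3 came from HepG2 lysates pre-activated with IL-1beta and TNF-alpha and phosphorylated biotinylated GST-cJun (1-79) at 10 uM ATP, pH 7.6, room temperature. Compounds were titrated. AlphaScreen signal used anti-phospho-cJun (Ser73) antibody.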
# [7] = molecular target: 3',5'-cyclic-AMP phosphodiesterase 4B (Homo sapiens) (UniProt Q07343); assay: qHTS Assay for Inhibitors of PDE-IV (AID 607; active means well fitted activation curve with a large enough effect in the main read-out, with a control signal flat, not every such curve was filed as active)
# In short: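 Cell-based read-out of cAMP via a modified cyclic nucleotide-gated channel and membrane potential dye (535/590 nm) in HEK293 cells expressing PDE4 endogenously. Compounds tested up to 22.9 uM final; 100 uM RO 20-1724 reference.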
# [8] = molecular target: Guanine nucleotide-binding protein G(i) subunit alpha-1 (Homo sapiens) (UniProt P63096); assay: qHTS Assay for Inhibitors of RGS12 GoLoco Motif Activity (Green Fluorophore) (AID 879);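 further: negative values mean loss of peptide binding seen as reduced polarization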
# In short: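 Fluorescence polarization assay: 50 nM Gαi1 with 10 nM FITC-labeled RGS12 GoLoco peptide in 10 mM Tris pH 7.5, 150 mM NaCl, 0.1 mM GDP, 0.05% NP40, 10 min at room temperature with compound.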
# [9] = molecular target: Muscarinic acetylcholine receptor M1 (Rattus norvegicus) (UniProt P08482); assay: qHTS Assay for Antagonists of Acetylcholine Muscarinic M1 Receptor: Measurement of IP-One Response (AID 944); further: nearly all actives have a fitted effect of over 75% in size
# In short: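 Steps: plate transfected CHO-M1 cells overnight; add test compound, 10 min; add carbachol (200 nM, EC80) in stimulation buffer with LiCl; incubate 30 min; add labelled IP1 tracer and anti-IP1 antibody in lysis buffer; read HTRF after 10 min.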
# [10] = molecular target: Pyruvate kinase (Leishmania mexicana) (UniProt Q27686); assay: qHTS Validation Assay for Inhibitors of Leishmania Mexicana Pyruvate Kinase (AID 945)
# In short: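 Purified LmPYK (E451W mutant, 0.2 nM) was incubated 1 h at room temperature with 0.5 mM PEP and 0.1 mM ADP in 50 mM imidazole pH 7.2, 50 mM KCl, 7 mM MgCl2; ATP formed was read by PKLight luminescence, normalized to DMSO wells.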
# [11] = molecular target: Pyruvate kinase PKM (Homo sapiens) (UniProt P14618); assay: qHTS Assay for Activators of Human Muscle Pyruvate Kinase (AID 954; active means well fitted curve in the direction sought with a large enough effect, not every such curve was filed as active)
# In short: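 Human PKM2 activity is measured as ATP generation, detected by luciferase-coupled luminescence. The enzyme (0.1 nM) acts on 0.5 mM PEP and 0.1 mM ADP for 1 h at ambient temperature; data are normalized to uninhibited and full-inhibition wells.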
# [12] = molecular target: alpha-glucosidase (Oryza sativa, rice) (UniProt Q653V4); assay: Counterscreen for Glucocerebrosidase Inhibitors: qHTS Assay for Rice alpha-Glucosidase at pH 5.0 (AID 997)
# In short: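 Rice alpha-glucosidase (4 nM final) with 400 uM 4-methylumbelliferyl-alpha-D-glucopyranoside in citrate buffer pH 5.0, 20 min at room temperature, stopped at pH 10; fluorescence 365/440 nm, compounds 0.7 nM–77 uM, AC50 from Hill fits.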
# [13] = molecular target: Cytochrome P450 1A2 (Homo sapiens) (UniProt P05177); assay: p450-cyp1a2 (AID 410; calls by dose curve; further: potency means the concentration at half of the fitted maximal effect)
# In short: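 Inhibition was calculated relative to 57 uM furafylline (full inhibition). The reaction used human CYP1A2 at 20nM with Luciferin-ME at its Km, 100uM, driven by an NADPH-regenerating system for 60 min at room temperature.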
# [14] = qHTS Assay for Identification of Small Molecule Agonists for Thrombopoietin (TPO) Signaling Pathway (AID 917)
# In short: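 IL-3-dependent murine pro-B Ba/F3 cells, stably transfected with human TPO receptor and GpIIb-promoter luciferase, are incubated 24 hrs at 37 C with test compound and 26 pM TPO; luciferase signal is read after 10 min at room temperature.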
# [15] = molecular target: Muscarinic acetylcholine receptor M1 (Rattus norvegicus) (UniProt P08482); assay: qHTS Assay for Antagonists of Acetylcholine Muscarinic M1 Receptor: Kinetic Measurement of Intracellular Calcium Response (AID 943);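 further: Fluo-4 calcium signal as peak divided by basal fluorescence over 4 min; nearly all actives have a fitted effect of over 75% in size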
# In short: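 Intracellular calcium flux, recorded with Fluo-4 in a kinetic plate reader, served as signal; the response to carbachol at EC80 (100 nM final) was taken as maximal over minimal fluorescence after a 10 min compound pre-incubation in rat M1-CHO cells.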
# [16] = molecular target: Cytochrome P450 3A4 (Homo sapiens) (UniProt P08684); assay: qHTS Assay for Activators of Cytochrome P450 3A4 (AID 885); further: nearly all actives have a fitted effect of over 65% in size
# In short: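 Signal was normalized against complete inhibition by 57 uM ketoconazole. The reaction used 20nM CYP3A4 with 25uM Luciferin-PPXE, 10-min compound preincubation and a 60-min NADPH-supported step at RT.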
# [17] = molecular target: Cytochrome P450 3A4 (Homo sapiens) (UniProt P08684); assay: qHTS Assay for Inhibitors and Substrates of Cytochrome P450 3A4 (AID 884); further: nearly all actives have a fitted effect of over 50% in size
# In short: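 20 nM human CYP3A4 with 25 uM Luciferin-PPXE (at KM) in 200 mM KPO4, preincubated 10 min with compound; NADPH regeneration started a 60 min RT reaction. Luciferin detected by luminescence, normalized to 57 uM ketoconazole as full inhibition.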
# [18] = molecular target: Alpha-galactosidase A (Homo sapiens) (UniProt P06280); assay: Counterscreen for Glucocerebrosidase Inhibitors: qHTS Assay for Human alpha-Galactosidase at pH 4.5 (AID 992)
# In short: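 Quantitative HTS: compounds tested from 0.7 nM up to 77 uM against 2 nM enzyme with 80 uM 4-MU alpha-D-galactopyranoside. The 20 min room-temperature reaction is stopped with 1M NaOH/1M glycine, pH 10.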
# [19] = at 7.69 µM (top of the series) unless noted
# Chain of Cytochrome P450 1A2 (Homo sapiens) (P05177 whole entry, looked up): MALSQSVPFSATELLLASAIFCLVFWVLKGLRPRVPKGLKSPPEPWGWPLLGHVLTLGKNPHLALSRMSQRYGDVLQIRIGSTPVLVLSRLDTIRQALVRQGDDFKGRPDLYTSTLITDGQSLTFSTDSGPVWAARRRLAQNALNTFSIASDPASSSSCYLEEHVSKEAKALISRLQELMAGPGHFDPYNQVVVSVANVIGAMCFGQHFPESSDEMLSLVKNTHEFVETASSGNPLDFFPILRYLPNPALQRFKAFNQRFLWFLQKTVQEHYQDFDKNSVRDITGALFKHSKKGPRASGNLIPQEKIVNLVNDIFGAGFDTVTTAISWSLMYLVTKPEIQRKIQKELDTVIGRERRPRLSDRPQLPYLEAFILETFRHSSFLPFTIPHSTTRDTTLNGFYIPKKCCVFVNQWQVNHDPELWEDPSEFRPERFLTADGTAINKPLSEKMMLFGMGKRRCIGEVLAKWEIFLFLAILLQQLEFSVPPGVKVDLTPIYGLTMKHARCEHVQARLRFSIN
# Chain of Pyruvate kinase PKM (Homo sapiens) (P14618 whole entry, looked up): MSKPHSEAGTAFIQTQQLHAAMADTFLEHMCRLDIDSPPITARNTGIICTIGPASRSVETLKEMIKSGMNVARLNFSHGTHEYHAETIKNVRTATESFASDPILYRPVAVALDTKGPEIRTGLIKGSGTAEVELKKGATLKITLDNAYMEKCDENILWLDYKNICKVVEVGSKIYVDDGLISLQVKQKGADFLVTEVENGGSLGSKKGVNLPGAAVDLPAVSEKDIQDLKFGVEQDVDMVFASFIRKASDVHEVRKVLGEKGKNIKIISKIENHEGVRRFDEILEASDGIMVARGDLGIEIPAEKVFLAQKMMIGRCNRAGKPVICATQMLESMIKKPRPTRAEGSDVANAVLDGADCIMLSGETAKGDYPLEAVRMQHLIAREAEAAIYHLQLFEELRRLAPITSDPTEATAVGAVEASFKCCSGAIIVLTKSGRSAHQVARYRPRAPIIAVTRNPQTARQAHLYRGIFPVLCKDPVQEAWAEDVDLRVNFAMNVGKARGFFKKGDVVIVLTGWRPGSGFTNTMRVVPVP
# Chain of Glucocorticoid receptor (Homo sapiens) (P04150 whole entry, looked up, the tested form may be a part): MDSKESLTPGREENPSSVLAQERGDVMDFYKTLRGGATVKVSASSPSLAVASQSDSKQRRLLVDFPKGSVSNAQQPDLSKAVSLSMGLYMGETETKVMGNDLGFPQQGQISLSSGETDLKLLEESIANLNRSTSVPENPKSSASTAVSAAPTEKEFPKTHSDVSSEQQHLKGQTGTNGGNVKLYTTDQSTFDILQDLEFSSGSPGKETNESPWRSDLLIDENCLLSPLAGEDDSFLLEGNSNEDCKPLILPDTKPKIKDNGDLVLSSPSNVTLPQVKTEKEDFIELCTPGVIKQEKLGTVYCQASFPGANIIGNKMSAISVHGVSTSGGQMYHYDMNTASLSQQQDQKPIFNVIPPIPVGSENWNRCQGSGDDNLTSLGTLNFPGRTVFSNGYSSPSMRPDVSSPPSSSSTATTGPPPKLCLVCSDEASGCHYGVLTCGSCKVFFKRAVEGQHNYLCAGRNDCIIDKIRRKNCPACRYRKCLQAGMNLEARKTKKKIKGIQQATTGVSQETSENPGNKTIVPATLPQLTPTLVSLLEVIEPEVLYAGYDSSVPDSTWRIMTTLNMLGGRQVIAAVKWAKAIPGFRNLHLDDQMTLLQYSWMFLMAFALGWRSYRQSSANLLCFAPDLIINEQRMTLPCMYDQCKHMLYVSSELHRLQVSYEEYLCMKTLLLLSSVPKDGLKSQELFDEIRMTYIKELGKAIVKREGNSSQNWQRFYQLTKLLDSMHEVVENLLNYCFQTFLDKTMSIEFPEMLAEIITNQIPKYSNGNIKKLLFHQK
# Chain of Cytochrome P450 3A4 (Homo sapiens) (P08684 whole entry, looked up): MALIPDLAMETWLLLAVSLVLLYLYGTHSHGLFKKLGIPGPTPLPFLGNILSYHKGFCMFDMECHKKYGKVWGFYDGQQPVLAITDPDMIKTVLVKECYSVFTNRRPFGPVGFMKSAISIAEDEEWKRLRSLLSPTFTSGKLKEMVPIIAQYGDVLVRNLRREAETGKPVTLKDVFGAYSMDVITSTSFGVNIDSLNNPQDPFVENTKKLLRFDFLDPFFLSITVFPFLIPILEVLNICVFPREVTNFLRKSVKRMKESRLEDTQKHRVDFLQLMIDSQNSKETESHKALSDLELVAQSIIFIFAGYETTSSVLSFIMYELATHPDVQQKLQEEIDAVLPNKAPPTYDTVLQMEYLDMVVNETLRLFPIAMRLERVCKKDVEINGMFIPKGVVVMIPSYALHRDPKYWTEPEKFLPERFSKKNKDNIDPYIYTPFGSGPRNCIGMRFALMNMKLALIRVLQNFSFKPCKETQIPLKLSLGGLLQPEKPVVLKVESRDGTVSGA
# Chain of Muscarinic acetylcholine receptor M1 (Rattus norvegicus) (P08482 whole entry, looked up): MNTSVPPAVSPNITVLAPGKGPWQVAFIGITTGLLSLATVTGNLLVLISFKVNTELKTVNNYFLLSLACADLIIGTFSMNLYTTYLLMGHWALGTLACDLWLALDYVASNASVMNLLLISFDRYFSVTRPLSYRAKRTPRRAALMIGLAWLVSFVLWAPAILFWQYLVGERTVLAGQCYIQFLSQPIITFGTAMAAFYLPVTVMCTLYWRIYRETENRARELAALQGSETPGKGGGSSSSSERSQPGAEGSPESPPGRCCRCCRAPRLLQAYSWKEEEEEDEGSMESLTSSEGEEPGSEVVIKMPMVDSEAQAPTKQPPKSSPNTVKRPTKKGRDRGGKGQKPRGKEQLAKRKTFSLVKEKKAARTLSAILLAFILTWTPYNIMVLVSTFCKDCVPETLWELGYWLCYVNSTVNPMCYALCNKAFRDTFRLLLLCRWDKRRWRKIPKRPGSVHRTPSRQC
# Chain of Guanine nucleotide-binding protein G(i) subunit alpha-1 (Homo sapiens) (P63096 whole entry, looked up): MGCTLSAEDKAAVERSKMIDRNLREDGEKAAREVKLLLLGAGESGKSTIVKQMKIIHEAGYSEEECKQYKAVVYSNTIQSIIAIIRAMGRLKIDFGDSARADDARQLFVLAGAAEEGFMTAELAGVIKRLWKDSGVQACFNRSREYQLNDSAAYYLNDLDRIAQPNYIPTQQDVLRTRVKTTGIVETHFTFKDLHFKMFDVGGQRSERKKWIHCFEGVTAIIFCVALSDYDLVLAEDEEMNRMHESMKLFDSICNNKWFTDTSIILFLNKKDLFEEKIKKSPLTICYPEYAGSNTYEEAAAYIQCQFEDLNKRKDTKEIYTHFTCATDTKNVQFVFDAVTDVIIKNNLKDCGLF
# Chain of 3',5'-cyclic-AMP phosphodiesterase 4B (Homo sapiens) (Q07343 whole entry, looked up): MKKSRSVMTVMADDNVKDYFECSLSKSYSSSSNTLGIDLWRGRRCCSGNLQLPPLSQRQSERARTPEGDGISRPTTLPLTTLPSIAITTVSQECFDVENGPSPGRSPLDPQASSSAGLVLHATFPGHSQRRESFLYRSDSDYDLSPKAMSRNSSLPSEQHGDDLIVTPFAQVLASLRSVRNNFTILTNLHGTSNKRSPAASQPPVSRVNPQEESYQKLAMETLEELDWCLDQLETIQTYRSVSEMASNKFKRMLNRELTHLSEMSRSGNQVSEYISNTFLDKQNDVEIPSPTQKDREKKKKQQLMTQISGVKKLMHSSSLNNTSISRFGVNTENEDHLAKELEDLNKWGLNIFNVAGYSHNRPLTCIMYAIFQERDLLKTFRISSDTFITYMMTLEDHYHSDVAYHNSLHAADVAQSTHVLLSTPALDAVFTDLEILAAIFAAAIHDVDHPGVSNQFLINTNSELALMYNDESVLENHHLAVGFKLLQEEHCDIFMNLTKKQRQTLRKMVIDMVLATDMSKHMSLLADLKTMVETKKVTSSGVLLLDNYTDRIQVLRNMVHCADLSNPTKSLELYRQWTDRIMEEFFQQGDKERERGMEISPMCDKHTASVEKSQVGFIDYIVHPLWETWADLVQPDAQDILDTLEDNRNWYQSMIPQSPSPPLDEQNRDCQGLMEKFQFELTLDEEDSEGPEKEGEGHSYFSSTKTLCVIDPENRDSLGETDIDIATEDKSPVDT
# Chain of Pyruvate kinase (Leishmania mexicana) (Q27686 2-499 E452W): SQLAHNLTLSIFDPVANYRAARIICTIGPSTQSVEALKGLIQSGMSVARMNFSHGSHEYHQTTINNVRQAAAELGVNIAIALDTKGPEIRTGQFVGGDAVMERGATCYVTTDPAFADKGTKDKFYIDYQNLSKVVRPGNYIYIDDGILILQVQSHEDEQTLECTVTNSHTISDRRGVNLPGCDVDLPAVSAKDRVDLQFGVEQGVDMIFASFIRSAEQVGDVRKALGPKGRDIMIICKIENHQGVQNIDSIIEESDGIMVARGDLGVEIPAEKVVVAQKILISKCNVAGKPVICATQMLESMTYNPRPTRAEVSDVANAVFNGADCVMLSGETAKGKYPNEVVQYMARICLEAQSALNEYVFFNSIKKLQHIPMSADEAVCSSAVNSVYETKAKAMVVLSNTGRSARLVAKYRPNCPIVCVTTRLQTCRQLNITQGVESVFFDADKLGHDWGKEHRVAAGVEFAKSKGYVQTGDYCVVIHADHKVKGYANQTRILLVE
# Chain of Alpha-galactosidase A (Homo sapiens) (P06280 whole entry, looked up): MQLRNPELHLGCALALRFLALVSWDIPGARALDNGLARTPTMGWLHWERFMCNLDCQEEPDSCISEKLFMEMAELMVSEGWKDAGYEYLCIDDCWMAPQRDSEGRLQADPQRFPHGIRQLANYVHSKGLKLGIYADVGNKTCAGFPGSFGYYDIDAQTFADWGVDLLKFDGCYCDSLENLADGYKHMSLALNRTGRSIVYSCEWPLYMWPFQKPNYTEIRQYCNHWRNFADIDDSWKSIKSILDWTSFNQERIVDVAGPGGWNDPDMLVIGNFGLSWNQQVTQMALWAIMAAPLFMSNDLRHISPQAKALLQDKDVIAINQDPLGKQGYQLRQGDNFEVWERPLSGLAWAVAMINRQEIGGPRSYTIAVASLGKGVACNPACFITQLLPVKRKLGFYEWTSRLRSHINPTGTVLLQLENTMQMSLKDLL
SMILES,"activity change, negative = inhibition [1]","activity change, negative = inhibition [2]","activity, negative = inhibition [3, 19]",Potency [4],Potency [5],Potency [6],Potency [7],outcome [8],Potency [9],outcome [10],outcome [11],Potency [12],Potency [13],outcome [14],Potency [15],Potency [16],Potency [17],outcome [18],"activity, negative = inhibition ([3]; at 17.2 µM (top of the series)) [%]","activity, negative = inhibition ([3]; at 38 µM (top of the series)) [%]"
COc1cc2c(cc1O)CC[C@@H]1[C@@H]2CC[C@@]2(C)[C@H](O)CC[C@H]12,-4.01% [at 38 µM],-2.76% [at 38 µM],-17.5% [at 38 µM],> 46 µM,> 46 µM,inactive,inactive,inactive,inactive,inactive,inactive,inactive,,,,,,,,
C#C[C@H](N)CCC(=O)O,2.59% [at 38 µM],,1.65% [at 38 µM],> 46 µM,> 46 µM,inactive,inactive,inactive,,,inactive,inactive,inactive,inactive,inactive,,,,,
NNC(=O)CNc1cccc(Br)c1,,-6.61%,-6.81%,> 46 µM,> 9.22 µM,inactive,inactive,,,,,,0.501 µM (active),,,inactive,,,,
COC(=O)[C@](C)(N)Cc1ccc(O)cc1,9.7% [at 38 µM],,-6.8% [at 38 µM],> 46 µM,> 46 µM,inactive,inactive,inactive,inactive,inactive,inactive,inactive,inactive,inactive,,,inactive,inactive,,
CC(C)C[C@H]1C(=O)N2CCC[C@@H]2[C@]2(O)O[C@](NC(=O)[C@H]3C=C4c5cccc6[nH]c(Br)c(c56)C[C@H]4N(C)C3)(C(C)C)C(=O)N12,-28.4% [at 17.2 µM],,,> 46 µM and > 20.6 µM,> 46 µM and > 20.6 µM,inactive,inactive,inactive,,inactive,inactive,inactive,inactive,,,inactive,,inactive,-20.4,-18.7
COc1ccccc1OC[C@H](O)CN1CCN(CC(=O)Nc2c(C)cccc2C)CC1,-8.83% [at 38 µM],,,> 46 µM,> 46 µM,inactive,inactive,inactive,inactive,inactive,inactive,inactive,,inactive,,,,,,
